In PubChem BioAssay (NCI):
“And” between values parts separate entries of the source, which are not always exact repeats. Equal values may be shown once. This is part of a sample that, as a whole, favours compounds with a hit. Of some 83,000 tested, about 20% had one in any assay.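 Method: cells in 96-well plates; compound added at one concentration; 48 h incubation; percent growth measured; values under 10 scored active.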 The source made the active and inactive calls.

What was measured:
Test in all cases: NCI-60 one-dose screen, 48 h (100 = growth as untreated, 0 = no growth, -100 = all killed)
Conditions in all cases: 10 µM unless noted
[1] = tested on: NCI-H23 lung
[2] = tested on: NCI-H226 lung
[3] = tested on: NCI-H322M lung
[4] = tested on: HOP-62 NSCLC
[5] = tested on: NCI-H460 lung
[6] = tested on: HOP-92 NSCLC
[7] = tested on: NCI-H522 lung
[8] = tested on: A549/ATCC NSCLC
[9] = tested on: 786-0 renal
[10] = tested on: COLO 205 colon
[11] = tested on: DU-145 prostate
[12] = tested on: K-562 leukemia
[13] = tested on: MALME-3M melanoma
[14] = tested on: MDA-MB-231 breast
[15] = tested on: RXF 393 renal
[16] = tested on: SF-268 CNS
[17] = tested on: SF-295 CNS
[18] = tested on: SF-539 CNS
[19] = tested on: UACC-257 melanoma
[20] = tested on: M14 melanoma

COc1ccc(CCNC(=O)COc2cc3c(Nc4ccc(F)c(Cl)c4)ncnc3cc2OC)cc1OC
growth [1]: 92.5% (inactive)
growth [2]: 98.5% (inactive)
growth [3]: 27.3% (inactive)
growth [4]: 95.7% (inactive)
growth [5]: 95.7% (inactive)
growth [6]: 87.9% (inactive)
growth [7]: 70.2% (inactive)
growth [8]: 84.8% (inactive)
growth [9]: 89.4% (inactive)
growth [10]: 102% (inactive)
growth [11]: 58% (inactive)
growth [12]: 112% (inactive)
growth [13]: 86.9% (inactive)
growth [14]: 94.4% (inactive)
growth [15]: 96% (inactive)
growth [16]: 85.7% (inactive)
growth [17]: 98.1% (inactive)
growth [18]: 103% (inactive)
growth [19]: 110% (inactive)
growth [20]: 101% (inactive)

C=C(CN1CC=CCC1)[C@@H]1CC[C@]2(COC(C)=O)CC[C@]3(C)[C@H](CC[C@@H]4[C@@]5(C)CC[C@H](O)C(C)(C)[C@@H]5CC[C@]43C)[C@@H]12
growth [1]: 102% (inactive)
growth [2]: 92.5% (inactive)
growth [3]: 114% (inactive)
growth [4]: 107% (inactive)
growth [5]: 96.3% (inactive)
growth [6]: 92.7% (inactive)
growth [7]: 95% (inactive)
growth [8]: 95.3% (inactive)
growth [9]: 103% (inactive)
growth [10]: 105% (inactive)
growth [11]: 102% (inactive)
growth [12]: 91.7% (inactive)
growth [13]: 113% (inactive)
growth [14]: 112% (inactive)
growth [15]: 109% (inactive)
growth [16]: 106% (inactive)
growth [17]: 105% (inactive)
growth [18]: 96.8% (inactive)
growth [19]: 99.4% (inactive)
growth [20]: 97.4% (inactive)

CN(C)CCCn1c2c(c3ccc(N4CCNCC4)cc3c1=O)C(=O)c1ccccc1-2
growth [1]: -59.5% (active)
growth [2]: 14.2% (inactive)
growth [3]: 13% (inactive)
growth [4]: -34.7% (active)
growth [5]: -47.9% (active)
growth [6]: 18.4% (inactive)
growth [7]: 5.51% (active)
growth [8]: -61.7% (active)
growth [9]: -95.3% (active)
growth [10]: 4.57% (active)
growth [11]: -30.1% (active)
growth [12]: -28.5% (active)
growth [13]: 21% (inactive)
growth [14]: -49.7% (active)
growth [15]: -78.8% (active)
growth [16]: -24.8% (active)
growth [17]: -5.76% (active)
growth [18]: 52.7% (inactive)
growth [19]: 37.3% (inactive)
growth [20]: 19.4% (inactive)

CC(C)(C)c1cc(NC(=O)Nc2ccc(-c3cn4c(n3)sc3cc(OCCN5CCOCC5)ccc34)cc2)no1
growth [1]: 23.9% (inactive) and 42.6% (inactive)
growth [2]: 17.8% (inactive)
growth [3]: 34.9% (inactive) and 54.5% (inactive)
growth [4]: 35.7% (inactive) and -26.2% (active)
growth [5]: -10.7% (active) and 10.4% (inactive)
growth [6]: -2.21% (active) and -1.85% (active)
growth [7]: -3.14% (active) and 10.6% (inactive)
growth [8]: 28.3% (inactive) and 17.3% (inactive)
growth [9]: -9.92% (active) and 7.85% (active)
growth [10]: 10.7% (inactive) and -43.9% (active)
growth [11]: 35.5% (inactive) and 45.5% (inactive)
growth [12]: 11.9% (inactive) and 33.9% (inactive)
growth [13]: 28.9% (inactive) and 20.2% (inactive)
growth [14]: 43.3% (inactive) and 35.6% (inactive)
growth [15]: -6.16% (active) and -13.6% (active)
growth [16]: 37.2% (inactive) and 22.8% (inactive)
growth [17]: -58.7% (active) and 16.4% (inactive)
growth [18]: -83.3% (active) and 13.6% (inactive)
growth [19]: 4.5% (active) and -6.8% (active)
growth [20]: 37.4% (inactive) and 24% (inactive)

Fc1ccccc1-c1cnn2cc(-c3ccccc3)cnc12
growth [1]: 95.5% (inactive)
growth [2]: 94.3% (inactive)
growth [3]: 95.5% (inactive)
growth [4]: 103% (inactive)
growth [5]: 98.2% (inactive)
growth [6]: 100% (inactive)
growth [7]: 97.7% (inactive)
growth [8]: 94.2% (inactive)
growth [9]: 97.2% (inactive)
growth [10]: 118% (inactive)
growth [11]: 110% (inactive)
growth [12]: 83.5% (inactive)
growth [13]: 109% (inactive)
growth [14]: 108% (inactive)
growth [15]: 94.9% (inactive)
growth [16]: 88.9% (inactive)
growth [17]: 98.2% (inactive)
growth [18]: 103% (inactive)
growth [19]: 110% (inactive)
growth [20]: 105% (inactive)

CC(C)=CCc1cc(O)c(O)c2oc3cc(O)cc(O)c3c(=O)c12
growth [1]: 51.1% (inactive)
growth [2]: 96.9% (inactive)
growth [3]: 75.1% (inactive)
growth [4]: 45.9% (inactive)
growth [5]: 25.1% (inactive)
growth [6]: 86.9% (inactive)
growth [7]: 58.4% (inactive)
growth [8]: 43.3% (inactive)
growth [9]: 64.8% (inactive)
growth [10]: 91.7% (inactive)
growth [11]: 55.8% (inactive)
growth [12]: 67% (inactive)
growth [13]: 91.3% (inactive)
growth [14]: 55.5% (inactive)
growth [15]: 84.6% (inactive)
growth [16]: 49.7% (inactive)
growth [17]: 77.9% (inactive)
growth [18]: 64.8% (inactive)
growth [19]: 98.2% (inactive)
growth [20]: 63.9% (inactive)

CCCCCCCCCCCCC[C@H](O)C[C@H](O)[C@H](C)N
growth [1]: 99.2% [1.25 µM] (inactive)
growth [2]: 126% [1.25 µM] (inactive)
growth [3]: 102% [1.25 µM] (inactive)
growth [4]: 116% [1.25 µM] (inactive)
growth [5]: 103% [1.25 µM] (inactive)
growth [6]: 56.7% [1.25 µM] (inactive)
growth [7]: 119% [1.25 µM] (inactive)
growth [8]: 89.3% [1.25 µM] (inactive)
growth [9]: 85.9% [1.25 µM] (inactive)
growth [10]: 92.2% [1.25 µM] (inactive)
growth [11]: 96.9% [1.25 µM] (inactive)
growth [12]: 102% [1.25 µM] (inactive)
growth [13]: 132% [1.25 µM] (inactive)
growth [14]: 90% [1.25 µM] (inactive)
growth [15]: 8.68% [1.25 µM] (active)
growth [16]: 115% [1.25 µM] (inactive)
growth [17]: 108% [1.25 µM] (inactive)
growth [18]: 100% [1.25 µM] (inactive)
growth [19]: 113% [1.25 µM] (inactive)
growth [20]: 95.9% [1.25 µM] (inactive)

COc1ccc(-c2cc(-c3cc(OC)c(OC)c(OC)c3)c(C#N)c(=O)n2CCCCC(=O)O)cc1
growth [1]: 96.7% (inactive)
growth [2]: 104% (inactive)
growth [3]: 98.4% (inactive)
growth [4]: 96.8% (inactive)
growth [5]: 96% (inactive)
growth [6]: 93.6% (inactive)
growth [7]: 87.3% (inactive)
growth [8]: 93.9% (inactive)
growth [9]: 97.5% (inactive)
growth [10]: 115% (inactive)
growth [11]: 98.2% (inactive)
growth [12]: 88% (inactive)
growth [13]: 114% (inactive)
growth [14]: 81.6% (inactive)
growth [15]: 99.2% (inactive)
growth [16]: 86.9% (inactive)
growth [17]: 95% (inactive)
growth [18]: 94.4% (inactive)
growth [19]: 103% (inactive)
growth [20]: 98% (inactive)

COc1ccc(/C=N/C2=C(C#N)C(c3ccccc3)c3c(ccc4ccccc34)O2)cc1 (stereo not given)
growth [1]: 36.9% (inactive)
growth [2]: 33.8% (inactive)
growth [3]: 40.9% (inactive)
growth [4]: 35.5% (inactive)
growth [5]: 15.5% (inactive)
growth [6]: 53.9% (inactive)
growth [7]: 2.3% (active)
growth [8]: 41.9% (inactive)
growth [9]: 29.2% (inactive)
growth [10]: 0.29% (active)
growth [11]: 24.6% (inactive)
growth [12]: 8.18% (active)
growth [13]: 47.5% (inactive)
growth [14]: 33.4% (inactive)
growth [15]: -8.72% (active)
growth [16]: 50.7% (inactive)
growth [17]: 10.9% (inactive)
growth [18]: 6.89% (active)
growth [19]: 61.8% (inactive)
growth [20]: 11.8% (inactive)

CCN(CC)CCOc1ccc(/C(=C(\Cl)c2ccccc2)c2ccccc2)cc1
growth [1]: 61.2% (inactive) and 81.6% (inactive)
growth [2]: 27.6% (inactive) and 49.4% (inactive)
growth [3]: 74.8% (inactive)
growth [4]: -40% (active) and 61.3% (inactive)
growth [5]: 5.92% (active)
growth [6]: 30.6% (inactive) and 83.7% (inactive)
growth [7]: 43.9% (inactive) and 98.7% (inactive)
growth [8]: 84.8% (inactive)
growth [9]: -65.1% (active) and 87.8% (inactive)
growth [10]: -74.8% (active) and -60.4% (active)
growth [11]: 74.6% (inactive) and 103% (inactive)
growth [12]: -2.92% (active) and 28% (inactive)
growth [13]: -18.7% (active)
growth [14]: 1.62% (active) and 26.1% (inactive)
growth [15]: -58.3% (active) and -26.6% (active)
growth [16]: 62.8% (inactive) and 103% (inactive)
growth [17]: -23.1% (active)
growth [18]: -5.76% (active) and 29.9% (inactive)
growth [19]: -57.9% (active) and 45.8% (inactive)
growth [20]: -36.2% (active) and 43.3% (inactive)

O=C([C@H]1C[C@H]1c1ccc(S(F)(F)(F)(F)F)cc1)N1CCN(c2cc(Cl)ccc2C(F)(F)F)CC1
growth [1]: 91.2% (inactive)
growth [2]: 75.7% (inactive)
growth [3]: 90.1% (inactive)
growth [4]: 102% (inactive)
growth [5]: 95.6% (inactive)
growth [6]: 88.3% (inactive)
growth [7]: 70.7% (inactive)
growth [8]: 81.5% (inactive)
growth [9]: 89.3% (inactive)
growth [10]: 101% (inactive)
growth [11]: 104% (inactive)
growth [12]: 74.2% (inactive)
growth [13]: 89.7% (inactive)
growth [14]: 97.2% (inactive)
growth [15]: 91.8% (inactive)
growth [16]: 90.2% (inactive)
growth [17]: 92.6% (inactive)
growth [18]: 107% (inactive)
growth [19]: 94.9% (inactive)
growth [20]: 90.7% (inactive)

CC(=O)c1c(C)nc(SCC(=O)Nc2ccc(Cl)cc2)n1-c1ccc(Cl)cc1
growth [1]: 96.5% (inactive)
growth [2]: 96% (inactive)
growth [3]: 94.9% (inactive)
growth [4]: 99% (inactive)
growth [5]: 86.7% (inactive)
growth [6]: 110% (inactive)
growth [7]: 72.3% (inactive)
growth [8]: 86.7% (inactive)
growth [9]: 102% (inactive)
growth [10]: 109% (inactive)
growth [11]: 106% (inactive)
growth [12]: 83% (inactive)
growth [13]: 90.8% (inactive)
growth [14]: 82% (inactive)
growth [15]: 67.3% (inactive)
growth [16]: 92.5% (inactive)
growth [17]: 91.3% (inactive)
growth [18]: 95.8% (inactive)
growth [19]: 94.5% (inactive)
growth [20]: 98.4% (inactive)

COc1cc2cc(NCc3ccncc3)nc(C)c2cc1OC
growth [1]: 91.5% (inactive)
growth [2]: 89.7% (inactive)
growth [3]: 103% (inactive)
growth [4]: 62% (inactive)
growth [5]: 102% (inactive)
growth [6]: 87.2% (inactive)
growth [7]: 80.4% (inactive)
growth [8]: 78.9% (inactive)
growth [9]: 71.8% (inactive)
growth [10]: 95.8% (inactive)
growth [11]: 107% (inactive)
growth [12]: 126% (inactive)
growth [13]: 108% (inactive)
growth [14]: 85.9% (inactive)
growth [15]: 98.5% (inactive)
growth [16]: 81.9% (inactive)
growth [17]: 71.3% (inactive)
growth [18]: 89.3% (inactive)
growth [19]: 79.3% (inactive)
growth [20]: 82% (inactive)

CCN(CC)CC#CCOC(=O)[C@]1(C)CCC[C@]2(C)c3ccc(C(C)C)cc3CC[C@@H]12
growth [1]: 70.8% (inactive)
growth [2]: 82.5% (inactive)
growth [3]: 93.7% (inactive)
growth [4]: 96.2% (inactive)
growth [5]: 97.9% (inactive)
growth [6]: 76.7% (inactive)
growth [7]: 80.6% (inactive)
growth [8]: 87.5% (inactive)
growth [9]: 81.2% (inactive)
growth [10]: 80.2% (inactive)
growth [11]: 91.9% (inactive)
growth [12]: 63.4% (inactive)
growth [13]: 77.2% (inactive)
growth [14]: 101% (inactive)
growth [15]: 74.5% (inactive)
growth [16]: 96.3% (inactive)
growth [17]: 92.8% (inactive)
growth [18]: 79.6% (inactive)
growth [19]: 86.2% (inactive)
growth [20]: 87% (inactive)
